Assay results: PubChem BioAssay (EPA / NIEHS)
Results filed as inconclusive are left out. More than one record can exist for a structure, and the calls need not agree. Activity calls are given as the source filed them. How the source made its calls: active means hit-call score of the fitted dose curve at least 0.9, where 1 is the maximum; inconclusive means response in the unintended direction; inactive means score below 0.9.

Each compound was assayed against Peroxisome proliferator-activated receptor gamma (Homo sapiens) (UniProt P37231) (assay: NVS_NR_hPPARg: NovaScreen (NVS) Nuclear Receptor Binding Assay for human Peroxisome Proliferator-activated Receptor gamma (PPARg) (AID 2283370)).
Procedure: NVS_NR_hPPARg is a biochemical, single-readout assay that uses extracted gene-proteins in a cell-free assay. Measurements were taken 2 hours after chemical dosing in a 384-well plate.NVS_NR_hPPARg is one of one assay component(s) measured or calculated from the NVS_NR_hPPARg assay. It is designed to make measurements of fluorescent polarization, a form of binding reporter, as detected with fluorescence polarization signals by Fluorescence Polarization technology.Data from the assay component NVS_NR_hPPARg was analyzed into 1 assay endpoint. This assay endpoint, NVS_NR_hPPARg, was analyzed in the positive analysis fitting direction relative to DMSO as the negative control and baseline of activity. Using a type of binding reporter, loss-of-signal activity can be used to understand changes in the binding as they relate to the gene PPARG. Furthermore, this assay endpoint can be referred to as a primary readout, because the performed assay has only produced 1 assay endpoint. To generalize the intended target to other relatable targets, this assay endpoint is annotated to the nuclear receptor intended target family, where the subfamily is non-steroidal.
Binding assays used specific radioligands (tritiated, iodinated) with non-radioactive competitive displacement ligands in agonist or antagonist protocols (as indicated) and various reference compounds and inhibitors to titrate specific binding to receptors and transporters. Most enzyme assays (CYPs, kinases, phosphatases, proteases, HDACs) used recombinant protein and specific substrates (fluorescence mostly, some colorimetric and radioactive) and inhibitors, followed by a biochemical separation of substrate and product. All assays for the biochemical HTS were initially run in duplicate at a single concentration (10 uM for CYP450 assays and 25 uM for all others). […] Each assay was run with positive and negative controls, and concurrent controls on every plate. The follow-up (secondary) screen tested active chemical-pairs in concentration series, as well as a few additional assays not tested in the primary screen, some selected negative inactives, and several cases re-run in the concentration series for confirmatory purposes.

Sequence of Peroxisome proliferator-activated receptor gamma (Homo sapiens) (P37231 whole entry, looked up): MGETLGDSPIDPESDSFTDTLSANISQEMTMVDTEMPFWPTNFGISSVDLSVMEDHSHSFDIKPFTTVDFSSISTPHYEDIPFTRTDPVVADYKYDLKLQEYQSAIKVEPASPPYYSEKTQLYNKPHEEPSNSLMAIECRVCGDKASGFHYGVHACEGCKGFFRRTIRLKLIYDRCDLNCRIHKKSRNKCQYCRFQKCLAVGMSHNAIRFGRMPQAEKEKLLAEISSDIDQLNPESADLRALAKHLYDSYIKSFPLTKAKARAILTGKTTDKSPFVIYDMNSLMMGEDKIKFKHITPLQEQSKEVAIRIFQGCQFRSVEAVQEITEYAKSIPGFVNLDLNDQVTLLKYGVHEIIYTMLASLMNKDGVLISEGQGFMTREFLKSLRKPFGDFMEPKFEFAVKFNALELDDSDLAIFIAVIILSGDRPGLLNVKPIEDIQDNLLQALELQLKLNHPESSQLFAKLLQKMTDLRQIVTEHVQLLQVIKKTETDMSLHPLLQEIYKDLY

Row | SMILES | outcome | AC50
1 | COCCOCCC[Si](C)(O[Si](C)(C)C)O[Si](C)(C)C | inactive | –
2 | CCCCCCCCCCCCC[N+](C)(C)Cc1ccccc1 | inactive | –
3 | CC(C)(C)c1cc(Cc2cc(C(C)(C)C)c(O)c(C(C)(C)C)c2)cc(C(C)(C)C)c1O | inactive | –
4 | CC(=O)CCC(C)C | inactive | –
5 | CC(C)Nc1ccc(NC(C)C)c2c1C(=O)c1ccccc1C2=O | inactive | –
6 | CCc1cc(Cc2cc(CC)c(N)c(CC)c2)cc(CC)c1N | inactive | 14.2 µM (active)
7 | CCCCCCCC/C=C\CCCCCCCC(=O)OCC(O)CO (stereo not drawn) | inactive | –
8 | CCCCCCCCCc1ccc(OCCO)cc1 | inactive | –
9 | CCCCCCCCn1sc(Cl)c(Cl)c1=O | inactive | –
10 | CCN=C1C=CC(=C(c2ccc(N(CC)CC)cc2)c2ccc(N(CC)CC)cc2)c2ccccc21 | inactive | –
11 | Cc1ccc([N+](=O)[O-])c(C)c1 | inactive | –
12 | CCOC(OCC)OCC | inactive | –
